Assay outcomes from PubChem BioAssay.
The list is not random: actives were taken first. Their share in the collection is about 4.1%.
p-CIP stab down – compounds decreasing mouse p/CIP protein stability | actives 0.01% (n = 290,000) | F442A p/CIP-EGFP cells, EGFP fluorescence, 16 h | decrease of EGFP signal, % at 10 µM | Q05BA5;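 active = EGFP signal decrease of at least 30% at 10 µM or well 3 SD below plate mean, unless failing retest; inactive = the rest, including hits failing retest or dose response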
MIN6 prolif – inducers of beta-cell replication in MIN6 cells. MIN6 cells proliferation, ATPlite luminescence, 48 h; cells starved in 0.2% serum; 100% = growth in 10% serum. proliferation, % at 10 µM. actives 0.29% (n = 330,000);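 active = compounds whose signal lies at least 3.5 SD above the mean of all wells on their plate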;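 also: 0% = DMSO-treated cells in low-serum medium and 100% = 10% serum control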
FAS-TE inh – blocks the thioesterase domain of human fatty acid synthase. P49327. inhibition, % at 15 µM. recombinant FAS-TE, OMFH fluorogenic substrate, fluorescence endpoint. AID 602261. actives 0.67% (n = 360,000);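 active = compounds whose normalised, plate-corrected inhibition of enzyme fluorescence in the single-dose primary screen is 50% or more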;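 also: 0% = DMSO with enzyme and 100% = substrate without enzyme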
NR3A LBD binder – modulators (binders) of human NR3A ligand-binding domain; NR3A LBD differential scanning fluorimetry, Tm shift; 0% = protein alone, 100% = glycine-bound protein; Tm shift relative to glycine control, % at 25 µM; actives 2.5% (n = 340,000);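 active = melting temperature shift of at least 10% of the positive control shift, at one fixed dose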
MPTP block – permeability transition pore inhibition; isolated mouse mitochondria, Ca2+ swelling absorbance, 30 min; inhibition, % at 10 µM; actives 1.4% (n = 360,000); AID 602449;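 active = inhibition of 50% or more, scaled per plate between neutral and stimulator controls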;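 also: 0% = DMSO wells given calcium and 100% = 1 mM EGTA wells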
Active calls of the source: *; . = no result given.

SMILES	p-CIP stab down	MIN6 prolif	FAS-TE inh	NR3A LBD binder	MPTP block
O=C(CCSc1ccc(Br)cc1)c1ccc(O)cc1	0	-5	15	12*	7
COc1ccc(S(=O)(=O)NCCc2c[nH]c3ccc(Cl)cc23)cc1	-5	0	18	35*	0
OC(c1ccc(F)cc1)c1nc(-c2ccc(F)c(Cl)c2)cs1 (stereo not given)	.	.	38	.	4
c1ccc(COc2cccc(-c3cc4nc(NCc5cccs5)ccn4n3)c2)cc1	.	.	24	.	1
CCOc1ccc(NC(=O)Nc2cccc(C(=O)O)c2)cc1	10	-5	-6	-13	-2
COc1ccc2[nH]cc(CCNS(=O)(=O)c3ccc(NC(C)=O)cc3)c2c1	12	0	-2	1	-2
Cc1nc(-c2ccccn2)sc1C(=O)Nc1ccc(Cl)c(Cl)c1	-7	-5	31	26*	16
Cc1ccc(Oc2ncccc2CO)cc1	-7	-3	-4	-1	-1
NC(=O)c1c(NC(=O)CSc2nnc(Cc3ccccc3)n2Cc2ccco2)sc2c1CCC2	-12	-2	12	0	-1
COC(=O)c1sccc1NC(=O)Cc1ccc(OC)c(OC)c1	-7	0	-15	0	3
Cc1ccc(C(C(=O)NC2CCCC2)N(C(=O)Cc2cccs2)c2ccc3c(c2)OCCO3)cc1 (stereo not given)	14	-3	61*	-1	1
COc1c(F)c(F)c(C(=O)Nc2ccc(-c3nc4ccccc4[nH]3)cc2)c(F)c1F	-11	1	-8	13*	2
C[C@H]1[C@@H](c2ccccc2)Oc2ccc(Cl)cc2S(=O)(=O)N1Cc1ccc(F)cc1F	.	.	26	15*	-2
Fc1ccc(-c2cc(C(F)(F)C(F)F)[nH]n2)cc1	-2	0	7	10*	11
Brc1ccc(C=Nc2ccc(Nc3ccccc3)cc2)s1	-2	.	35	12*	-1
CCOC(=O)Cc1cc(=O)n2[nH]c(-c3ccccc3)c(-c3ccccc3)c2n1	0	-4	0	-9	-1
CCOC(=O)/C(=N\Nc1ccccc1)c1csc(Nc2ccc(C)cc2)n1	-7	-4	38	25*	9
N/C(=N\OC(=O)c1cccc2ccccc12)c1ccncc1	-4	2	-4	0	0
CCCOC(=O)c1c(-c2ccccc2)nc(CC)c(C(=O)SCC)c1CCC	.	-8	20	10*	4
O=C(Nc1ccc(Cl)cc1)c1ccc2ncsc2c1	-4	-4	2	24*	2
COc1cc(N=Nc2cccc(S(N)(=O)=O)c2)c2ccccc2c1N	-26	.	13	13*	11
Cc1ccc(S(=O)(=O)Nc2nc(C)c(C(=O)Nc3ccccc3)s2)cc1	0	1	-7	-10	2
COC(=O)c1cc2ccccc2c(-c2c(O)ccc3ccccc23)c1O	5	-5	32	12*	2
COCCCn1c(=NC(=O)c2ccncc2)c(C#N)cc2c(=O)n3cccc(C)c3nc21	-5	3	6	0	3
CN(C)S(=O)(=O)c1cccc(NC(=S)N/N=C/c2cccc(O)c2)c1	9	-3	-1	-1	2
SMILES	p-CIP stab down	MIN6 prolif	FAS-TE inh	NR3A LBD binder	MPTP block
Oc1ccc(-c2nc3ccccc3s2)cc1	-5	-5	1	15*	6
CC1CCc2sc(NC(=S)NC(=O)c3ccccc3)c(C#N)c2C1 (stereo not given)	5	-2	-3	22*	18
COc1ccc(N2CCN(c3c(S(=O)(=O)c4ccccc4)cnc4ccc(OC)cc34)CC2)cc1	-2	0	48	-1	1
COc1ccccc1CNC(=O)Nc1nnc([C@H]2C[C@H](O)[C@@H](CO)O2)s1	.	.	-8	.	0
OCCNCc1cc(Br)ccc1OCc1ccccc1	-3	-1	-7	13*	0
CNc1nc(NCc2ccccc2)c2ccccc2n1	-24	-3	-4	-1	5
O=C(O)CCCC(=O)Nc1cccc(-c2nc3ccccc3[nH]2)c1	-5	-3	-4	0	-1
CCCCn1c(N)c(N(CCOC)C(=O)CCN2C(=O)C3CC=CCC3C2=O)c(=O)[nH]c1=O (stereo not given)	.	.	-8	3	0
NC(=O)Nc1ccc(C(=O)OCC(=O)Nc2sccc2C(N)=O)cc1	.	1	2	32*	0
S=c1[nH]nc(-c2cc(-c3ccccn3)nc3ccccc23)o1	1	-5	4	-3	6
c1ccc(N2CCN(c3ccccc3)C2c2cccnc2)cc1	-6	-1	9	10*	1
CC(C)C[C@H]1CNC(=S)N1CC1CCCN1C[C@H](Cc1ccccc1)N1C[C@H](Cc2ccc(O)cc2)N(CC2CCCCCC2)C1=S (stereo not given in full)	.	.	-115	29*	-1
COc1ccc(OCc2nc3c4c(ncn3n2)-c2ccccc2CC42CCCC2)cc1	-8	0	29	4	35
Cc1cc(N/N=C\c2ccccc2)nc(-c2ccccc2O)n1	0	-3	38	31*	8
S=C(NCCc1ccccc1)NCCc1ccccc1	-13	-2	11	26*	4
Cc1ccc(N(CC(=O)N/N=C/c2cc(C)n(-c3ccccc3C)c2C)S(C)(=O)=O)cc1	22*	-1	22	-4	10
Cc1ccc2nc(SCC(=O)Nc3cccc([N+](=O)[O-])c3)[nH]c2c1	2	-5	42	3	10
Nc1ccccc1C(=O)NCc1ccc(Cl)cc1	3	0	-9	12*	0
O=C(Nc1cccc(F)c1)c1ccc(S(=O)(=O)N2CCCCC2)cc1	-3	-1	12	17*	2
COc1ccccc1Oc1cc(-n2nc(C)cc2C)ncn1	-24	0	2	10*	5
CCNC(=S)Nc1cccc([N+](=O)[O-])c1	1	-2	.	.	.
CN(C)CCCNC(=O)c1ccc(-c2nc(-c3ccc(Cl)cc3)cs2)cc1	-8	-6	-6	-1	-10
CCOC(=O)C1=NN(C(C)=O)C2(CC(=O)N(c3cc(C)cc(C)c3)C2=O)C1 (stereo not given)	-5	2	-6	13*	0
O=C(Nc1ccc(-c2cn3ccccc3n2)cc1)c1ccco1	-18	0	-4	24*	-14
O=[N+]([O-])c1cc(C(F)(F)F)ccc1NCCc1c[nH]c2ccccc12	-19	0	38	29*	11
CCn1nc(C)c(Br)c1C(=O)Sc1ccccc1Cl	-4	-4	14	2	3
COc1ccc(NC(=O)NC[C@@H]2CC[C@@H](Cc3ccc(-c4ccccc4)cc3)O2)cc1	.	.	10	11*	3
CCOc1ccc(CN(C)C(=O)c2cc(S(=O)(=O)N3CCCC3)ccc2C)cc1	.	2	4	0	-1
Cc1c(Cl)cccc1NC(=O)CSC(C)c1nc2ccccc2c(=O)[nH]1 (stereo not given)	-9	-3	-4	-1	0
